According to PubChem BioAssay AID488922 (Johns Hopkins Ion Channel Center, 2010):
In all, about 310,000 compounds went through this assay and about 3,800 (1.2%) were called active.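 How the source made its calls: active means ratio B-score over 3 SD below the library mean, with starting fluorescence within 5 SD of its mean; inactive means the rest, inconclusive results apart.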 Shown is part of a subset that was picked to be rich in actives.

The molecules below were run against Potassium channel subfamily K member 9 (Homo sapiens) (UniProt Q9NPC2) (assay: KCNK9 potassium channel inhibitors, primary screen, HEK293 cells, thallium flux (AID 488922;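 on B-score: negative B-score means less thallium flux so channel inhibition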)). Settings: HEK293 KCNK9, FluxOR thallium flux fluorescence, at 10 µM; active compounds read low.
Potassium channel subfamily K member 9 (Homo sapiens), sequence (Q9NPC2 whole entry, looked up): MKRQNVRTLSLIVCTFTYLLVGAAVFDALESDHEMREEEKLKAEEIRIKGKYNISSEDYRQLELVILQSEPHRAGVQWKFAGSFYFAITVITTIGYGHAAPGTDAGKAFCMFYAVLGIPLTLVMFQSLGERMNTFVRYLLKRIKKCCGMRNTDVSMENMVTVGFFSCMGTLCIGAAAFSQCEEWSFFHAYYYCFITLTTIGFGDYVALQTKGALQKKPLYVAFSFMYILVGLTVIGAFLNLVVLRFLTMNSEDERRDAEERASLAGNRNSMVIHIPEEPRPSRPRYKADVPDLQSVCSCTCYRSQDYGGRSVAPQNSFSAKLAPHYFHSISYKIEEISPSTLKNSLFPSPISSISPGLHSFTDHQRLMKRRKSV

B-score, active:
CCC(c1nnnn1Cc1ccco1)N(CCc1ccccc1)Cc1cc2cccc(C)c2[nH]c1=O (stereo not given) -8.62, O=C(COC(=O)c1ccccc1NC(=O)c1ccco1)Nc1ccc2c(c1)OC(F)(F)O2 -8.01, CC1CCN(C(=O)c2ccc(CSc3ccc(Cl)cc3)cc2)CC1 -8.16, O=C(NNc1ccccc1Cl)C(O)(c1cccc(C(F)(F)F)c1)c1cccc(C(F)(F)F)c1 -8.19, Oc1ccc(/C=N/Nc2nc(-c3ccccc3F)nc3ccccc23)c(O)c1 -10.4

B-score, inactive:
COc1cc(/C=N/NC(=O)c2ccc(N3CCCC3=O)cc2)ccc1O, COc1ccc(C2=NS(=O)(=O)N(C)C(C(=O)N3CCCCC3)=C2)cc1, O=C(O)c1ccccc1C(=O)Nc1ccccc1[N+](=O)[O-], NC(=O)c1sc2nc3c(c(-c4ccccc4)c2c1N)CCC3, COc1ccc(/C=C2\CCCC3C2=NN(C(=O)c2scnc2C)C3c2ccc(OC)cc2)cc1 (stereo not given), CC(C)(C)Oc1ncc(Br)c(OC(C)(C)C)n1, CC(=O)Nc1ccc(S(=O)(=O)N2CCC(NC(=O)c3ccccc3)CC2)cc1, O=S(=O)(NCc1ccc(Cl)cc1Cl)c1cccs1, O=C(CN1C(=O)S/C(=C\c2ccccc2Cl)C1=O)NC1C=CS(=O)(=O)C1 (stereo not given), CCN(C(=O)COC(=O)c1cc(NS(=O)(=O)c2ccc(Cl)c([N+](=O)[O-])c2)ccc1O)C1CCCCC1, O=C(COC(=O)C1CC2C=CC1C2)Nc1ccccc1 (stereo not given), O=C(CN1C(=O)S/C(=C\c2ccccc2F)C1=O)NCCCn1ccnc1, O=[N+]([O-])c1ccc2c(c1)Nc1nc3ccccc3nc1N2, COc1ccc(C)cc1NC(=O)Nc1ccccc1SC, Cc1c(C(=O)N2CCCc3ccccc32)oc2ccccc12, CC(C)c1c(C(=O)N/N=C/c2ccccc2C(=O)O)nnn1-c1nonc1N, COc1ccc(S(=O)(=O)N2CCN(C(=O)N(C)C)C2C)cc1 (stereo not given), COC(=O)C1=C(Nc2ccc(OC)cc2)C=C(C)C(C(=O)OC)C1c1ccc(C)cc1 (stereo not given), CS(=O)(=O)n1nc(-c2ccccc2)nc1NCc1ccco1, CN(c1ccccc1)S(=O)(=O)c1cccc(C(=O)NNC(=O)c2ccncc2)c1, Cc1noc(C)c1/C=N/Nc1ccc2ccccc2n1, CN(C)c1ccc(NC(=O)c2ccncc2)c2ccccc12, COCCNC(=S)N(Cc1cccnc1)Cc1ccc(OC)c(OC)c1, CCCn1c(CCNc2nc(-c3ccc(OC)cc3)cs2)nc2ccccc21, O=C(NCCCO)c1cc2c([nH]c3ccccc32)c(-c2ccc(F)cc2)n1
